# PAFAH1B2 inh: PAFAH1B2 (human) inhibition. P68402. hit rate 1.2% among 340,000. inhibition, % at 3.39 µM. recombinant PAFAH1B2, FP-rhodamine activity probe, fluorescence polarization;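 active means inhibition above the mean of all tested compounds plus 3 SD, cut at about 24% in these data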;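 further: 0% = enzyme with DMSO and 100% = wells lacking PAFAH1B2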
# rCAG binder: binds r(CAG) RNA repeats. inhibition, % at 3 µM. hit rate 1.3% among 370,000. r(CAG) RNA repeat, TO-PRO-1 dye displacement fluorescence;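 active means inhibition above the plate cutoff, the mean of all test compounds on that plate plus 3 SD, cut at about 35% in these data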;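 further: 0% = DMSO alone and 100% = 100 µM mitoxantrone as full dye displacement; higher means more dye released from RNA so lower well fluorescence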
# PAFAH2 inh: PAFAH2 (human) inhibition; Q99487; recombinant PAFAH2, FP-rhodamine activity probe, fluorescence polarization; inhibition, % at 3.39 µM; hit rate 0.99% among 340,000; AID 492956;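 active means inhibition above the mean over all tested compounds plus 3 SD, cut at about 30% in these data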;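 further: inhibitors block probe labeling of enzyme so polarization drops; 0% = enzyme with DMSO and 100% = wells lacking PAFAH2 protein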
# PAFAH1B3 FP inh: blocks human PAF acetylhydrolase 1B catalytic subunit 3; Q15102; recombinant PAFAH1B3, FP-rhodamine probe, fluorescence polarization; inhibition, % at 3.39 µM; hit rate 0.28% among 340,000; AID 492972;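 active means inhibition above the screen-wide average of all tested compounds plus 3 SD, cut at about 25% in these data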;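 further: 0% = enzyme with DMSO only and 100% = wells lacking PAFAH1B3 protein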
# Target sequence (Q15102 whole entry, looked up): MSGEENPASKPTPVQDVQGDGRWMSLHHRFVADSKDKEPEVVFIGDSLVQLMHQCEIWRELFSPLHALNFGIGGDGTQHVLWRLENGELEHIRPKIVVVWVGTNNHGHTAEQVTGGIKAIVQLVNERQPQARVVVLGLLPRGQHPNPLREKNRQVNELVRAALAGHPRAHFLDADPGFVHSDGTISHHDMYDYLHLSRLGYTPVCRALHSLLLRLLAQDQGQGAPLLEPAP
# EBNA-1 inhibitor: blocks EBNA-1 binding to DNA. hit rate 0.34% among 300,000. EBNA-1 DNA binding, fluorescence polarization. inhibition, % at 14.8 µM; in the data active means inhibition above about 28%
# ZTA counter: blocks Epstein-Barr virus ZTA, an EBNA-1 counter-screen; hit rate 0.15% among 320,000; ZTA-DNA binding, fluorescence polarization; inhibition, % at 11 µM; in the data active means inhibition above about 33%
# Target sequence (P03206 whole entry, looked up): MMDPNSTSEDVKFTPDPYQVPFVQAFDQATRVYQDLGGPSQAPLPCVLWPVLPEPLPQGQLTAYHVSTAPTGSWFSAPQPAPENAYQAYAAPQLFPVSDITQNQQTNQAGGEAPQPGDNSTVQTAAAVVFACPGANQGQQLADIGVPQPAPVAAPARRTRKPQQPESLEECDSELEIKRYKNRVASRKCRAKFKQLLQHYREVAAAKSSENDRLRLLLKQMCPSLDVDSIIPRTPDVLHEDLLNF
# PAFAH2 confirm: confirmation of human PAFAH2 inhibitors. shares compounds with PAFAH2 inh. recombinant PAFAH2, FP-rhodamine activity probe, fluorescence polarization. hit rate 65% among 2,300. inhibition, % at 3.39 µM;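 active means mean inhibition over three repeats above a set limit taken from the earlier primary screen, cut at about 30% in these data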;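 further: inhibitor blocks binding of rhodamine activity probe so polarization falls; 0% = enzyme with DMSO and 100% = wells lacking PAFAH2 protein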
# * hit, by the source's call; x = no result shown. In the library only some 2.9% were active in any assay of this set; here they are far more common.
SMILES,PAFAH1B2 inh,rCAG binder,PAFAH2 inh,PAFAH1B3 FP inh,EBNA-1 inhibitor,ZTA counter,PAFAH2 confirm
COc1ccc2cc(C(=O)NCc3ccccc3)c(=Nc3ccc(C(=O)O)cc3)oc2c1,3,1,25,7,-7,9,x
CN(C)S(=O)(=O)c1cccc(NC(=O)COC(=O)/C=C/c2ccc3c(c2)OCO3)c1,-1,5,74*,2,-2,5,62*
CC(C)(C)c1ccc(C(=O)OCC(=O)NC2CC2)cc1,15,-4,73*,1,x,x,66*
COC(=O)C1CN(Cc2ccc(Cl)cc2)CCS(=O)(=O)N1Cc1cn(Cc2ccc(F)cc2)nn1 (stereo unspecified),x,-1,x,x,x,x,x
Cc1ccc(-c2nc3ncccn3c2NC(=O)c2ccc(F)cc2)cc1,x,5,x,x,x,x,x
CCC(CO)Oc1cc(NC(=O)Cc2ccccc2F)c2ncn(C(C)C)c2c1 (stereo unspecified),6,-10,40*,9,x,x,20
CC1CCC2(CC1)CCN(CCCOC(=O)Nc1ccc3c(c1)OCO3)C2=O (stereo unspecified),x,-2,x,x,x,x,x
CC(Oc1ccc(Cl)cc1)C(=O)Nc1nccs1 (stereo unspecified),18,-4,-11,2,11,0,x
Cc1ccccc1CN1CCCCC(NC(=O)c2ccc(F)cc2F)C1=O (stereo unspecified),x,-1,x,x,x,x,x
C=CCNC(=O)c1onc(CSc2cc(C)cc(C)c2)c1C(=O)O,6,25,38*,5,-3,0,23
COC(=O)[C@@]12CCCCC=C1N(CCc1ccc(Cl)cc1)C(=O)[C@H]2CC(=O)NCCC(C)C,x,3,x,x,x,x,x
Cc1ccsc1C(=O)OCC(=O)Nc1ccc(Cl)cn1,2,2,78*,12,x,x,48*
CSc1ccc(/C=C/C(=O)OCC(=O)NCC2CCCO2)cc1 (stereo unspecified),3,6,39*,9,x,-4,22
Cc1ccc(C(=O)OCC(=O)NCc2ccc(Cl)cc2Cl)o1,8,3,56*,1,x,-10,42*
COc1ccc([C@@H]2CC(=O)[C@@H]3CN(S(=O)(=O)c4ccc(C)cc4)[C@H](c4cccc(Cl)c4)C[C@@H]3N2S(=O)(=O)c2ccccc2)cc1,x,16,x,x,x,x,x
COc1ccc(O)c(C(=O)c2cnn(C(=O)c3cc(C)oc3C)c2)c1,5,2,41*,3,1,-6,21
O=C(COC(=O)C12CC3CC(CC(O)(C3)C1)C2)Nc1cccc(Br)c1,10,-6,74*,8,x,x,69*
CC(C)(C)OC(=O)NCc1cc(F)ccc1/C=C/S(=O)(=O)NC1CCCC1,x,0,x,x,x,x,x
O=C(Cc1ccccc1)NNC(=O)Cc1ccccc1,2,-2,6,5,-2,-11,x
COC(=O)[C@]12C[C@H](CC(=O)NCc3cccc4ccccc34)C(=O)N(Cc3ccc(Cl)cc3Cl)C1=C[C@H](COCc1ccccc1)O[C@@H]2C,x,12,x,x,x,x,x
O=C1CC2c3cc(-c4cc5ccccc5o4)ccc3CCN2C(=O)CN1Cc1ccccc1 (stereo unspecified),x,5,x,x,x,x,x
CCN(c1ccc(NC(=O)COC(=O)/C=C/c2cccs2)cc1)C(C)C,3,-1,42*,3,-7,-4,24
CN(C)c1cccc(CNC(=O)c2csc([C@H]3C[C@H](O)[C@@H](CO)O3)n2)c1,x,0,x,x,x,x,x
CC(=O)OCC(=O)NCC1CCN(C(=O)C(=O)c2cc3ccccc3o2)CC1,x,0,x,x,x,x,x
O=C(COC(=O)c1ccc(O)cc1)NC(=O)NCc1ccccc1,5,1,11,8,x,6,x
SMILES,PAFAH1B2 inh,rCAG binder,PAFAH2 inh,PAFAH1B3 FP inh,EBNA-1 inhibitor,ZTA counter,PAFAH2 confirm
COc1ccc(NC(=O)CSc2nc(O)cc(=O)n2C)cc1,1,33,3,3,-2,17,x
CN(C)S(=O)(=O)c1cccc(C(=O)Nc2ccccc2Cl)c1,3,-3,12,-2,0,3,x
COc1ccc(C(=O)OCC(=O)NC(C)(C)C)cc1[N+](=O)[O-],2,-4,39*,1,0,8,23
O=C1N(Cc2ccccc2)c2ccccc2C12CCCc1oc(CCc3ccccc3)nc12 (stereo unspecified),x,2,x,x,x,x,x
Cc1ccc(Cl)cc1N1CCN(C(=O)Cc2cn(C)c3ccccc23)CC1,3,-6,-1,0,-1,-29,x
O=C(Oc1coc(CSc2nnc(NC(=O)C3CC3)s2)cc1=O)c1ccccc1,4,4,8,-4,2,14,x
CCCC1OC23CCCCC2C(C#N)(C(=N)O3)C1(C#N)C#N (stereo unspecified),15,0,30*,21,2,-14,0
C=CCOc1ccc(/C=C/C(=O)OCC(=O)NCc2cccs2)cc1,-2,0,38*,-2,-3,-1,41*
CCCCOCCCNC(=O)C[C@H]1C[C@@]2(C(=O)OC)C(=C[C@H](C(C)C)O[C@@H]2C2CC2)N(CCC2=CCCCC2)C1=O,x,6,x,x,x,x,x
O=C(O)c1ccc(N=c2oc3cc(O)ccc3cc2C(=O)NCc2ccccc2)cc1,9,23,54*,16,-7,11,40*
CCOc1cc(C(=O)OCC(=O)Nc2ccc(F)cc2Cl)ccc1OCC(=O)N1CCOCC1,3,-2,76*,-2,x,x,71*
O=C(COC(=O)/C=C/c1cccc(F)c1)NC1CCCC1,-3,0,73*,0,x,9,67*
O=C(COC(=O)C1CC2CCCC(C1)C2=O)Nc1ccccc1 (stereo unspecified),1,1,64*,11,x,-10,60*
Cc1cccc(C)c1N1C(=O)c2ccccc2NC(=O)C1C(=O)NCCc1ccccc1F (stereo unspecified),x,2,x,x,x,x,x
O=C(COC(=O)c1cccc(S(=O)(=O)N2CCCC2)c1)Nc1ccccc1C(F)(F)F,1,-11,45*,-3,x,x,40*
COc1ccc(COC[C@H](C)[C@H](O)[C@@H](C)[C@H]2OC(=O)[C@@H]2C)cc1,-3,-5,69*,8,1,-15,78*
COc1ccc(Nc2nc3ccccc3nc2NS(=O)(=O)c2cccs2)c(OC)c1,-4,27,15,11,6,6,x
Cc1ccc(S(=O)(=O)n2nc(OC(=O)c3c(F)cccc3Cl)cc2N)cc1,15,7,34*,9,13,-16,12
O=C(OCC(=O)N1CCc2ccccc21)c1ccccc1F,6,-5,57*,2,7,-2,53*
Nc1cc(C(=O)OCC(=O)NCc2ccco2)ccc1Cl,1,6,36*,0,13,9,30*
CCS(=O)(=O)c1ccc(O)c(NC(=O)Nc2ccccc2OC)c1,0,1,47*,8,1,-1,59*
O=C(COC(=O)c1ccc(O)cc1)NCC1COc2ccccc2O1 (stereo unspecified),-3,3,32*,4,x,-4,27
